# Reference: the supplement of paper PMC8728848
# This excerpt belongs to a sample that is enriched for the strongest signals.
# B1: rMpL (Macrolepiota procera) (protein)
# chain: MSTQVSSGRTYKITNVIAGTVIDLSGEDNKSIIGYPYHSGKNQQWTFNWTGKAWTLRSASSGSYLGIEGTPAGGTRLVAVNDPFEWHIWRDEANENAFRIFVPFTNYNLDLSGYGDTTPGTPVQLWWTWEGLHQTWTIDRP
# Columns and labels:
# Assay in all cases: glycan array binding signal (z-score within array); higher = stronger binding
# Conditions in all cases: glycan notation: IUPAC condensed, linker removed
# [1] = biological target: Gal(b1-4)GlcNAc(b1-3)Gal(b1-4)GlcNAc(b1-3)Gal(b1-4)GlcNAc(b1-3)Gal(b1-4)GlcNAc(b1-2)Man(a1-3)[Gal(b1-4)GlcNAc(b1-3)Gal(b1-4)GlcNAc(b1-3)Gal(b1-4)GlcNAc(b1-3)Gal(b1-4)GlcNAc(b1-2)Man(a1-6)]Man(b1-4)GlcNAc(b1-4)[Fuc(a1-6)]GlcNAc
# Method in brief: (§1)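 Glycan array data came from 3228 arrays in the Consortium for Functional Glycomics database, and only arrays with an available protein sequence were kept. Glycan names were put into IUPAC-condensed notation, and columns mapping to the same glycan were averaged. The binding signal is a within-array Z-score, averaged across arrays of one protein sequence run at different concentrations or buffers and across linkers. A negative Z-score can be read as non-binding.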
# [2] = biological target: Gal(b1-4)GlcNAc(b1-3)Gal(b1-4)GlcNAc(b1-3)Gal(b1-4)GlcNAc(b1-3)Gal(b1-4)GlcNAc(b1-2)[Gal(b1-4)GlcNAc(b1-3)Gal(b1-4)GlcNAc(b1-3)Gal(b1-4)GlcNAc(b1-3)Gal(b1-4)GlcNAc(b1-6)]Man(a1-6)[Gal(b1-4)GlcNAc(b1-3)Gal(b1-4)GlcNAc(b1-3)Gal(b1-4)GlcNAc(b1-3)Gal(b1-4)GlcNAc(b1-2)Man(a1-3)]Man(b1-4)GlcNAc(b1-4)[Fuc(a1-6)]GlcNAc
# Method in brief: as §1
# [3] = biological target: Gal(b1-4)GlcNAc(b1-3)Gal(b1-4)GlcNAc(b1-3)Gal(b1-4)GlcNAc(b1-3)Gal(b1-4)GlcNAc(b1-3)Gal(b1-4)GlcNAc(b1-2)[Gal(b1-4)GlcNAc(b1-3)Gal(b1-4)GlcNAc(b1-3)Gal(b1-4)GlcNAc(b1-3)Gal(b1-4)GlcNAc(b1-3)Gal(b1-4)GlcNAc(b1-6)]Man(a1-6)[Gal(b1-4)GlcNAc(b1-3)Gal(b1-4)GlcNAc(b1-3)Gal(b1-4)GlcNAc(b1-3)Gal(b1-4)GlcNAc(b1-3)Gal(b1-4)GlcNAc(b1-2)Man(a1-3)]Man(b1-4)GlcNAc(b1-4)[Fuc(a1-6)]GlcNAc
# Method in brief: as §1
# [4] = biological target: Gal3S(b1-3)[Fuc(a1-4)]GlcNAc
# Method in brief: as §1
# Gal3S(b1-4)Glc = biological target: Gal3S(b1-4)Glc
# Method in brief: as §1
# [5] = biological target: Gal3S(b1-4)[Fuc(a1-3)]GlcNAc6S
# Method in brief: as §1
# Gal6S(b1-4)Glc = biological target: Gal6S(b1-4)Glc
# Method in brief: as §1
# GalNAc(a1-3)GalNAc = biological target: GalNAc(a1-3)GalNAc
# Method in brief: as §1
# Glc(a1-4)Glc = biological target: Glc(a1-4)Glc
# Method in brief: as §1
# [6] = biological target: GlcNAc(b1-2)Man(a1-3)[GlcNAc(b1-2)Man(a1-6)]Man(b1-4)GlcNAc(b1-4)GlcNAc
# Method in brief: as §1
# [7] = biological target: GlcNAc(b1-3)Gal(b1-3)GalNAc
# Method in brief: as §1
# [8] = biological target: GlcNAc(b1-3)Gal(b1-4)GlcNAc(b1-3)Gal(b1-4)GlcNAc(b1-3)Gal(b1-4)GlcNAc(b1-3)Gal(b1-4)GlcNAc(b1-2)Man(a1-3)[GlcNAc(b1-3)Gal(b1-4)GlcNAc(b1-3)Gal(b1-4)GlcNAc(b1-3)Gal(b1-4)GlcNAc(b1-3)Gal(b1-4)GlcNAc(b1-2)Man(a1-6)]Man(b1-4)GlcNAc(b1-4)[Fuc(a1-6)]GlcNAc
# Method in brief: as §1
# [9] = biological target: GlcNAc(b1-4)GlcNAc(b1-4)GlcNAc
# Method in brief: as §1
# [10] = biological target: Man(a1-2)Man(a1-3)[Man(a1-6)]Man(a1-6)[Man(a1-2)Man(a1-3)]Man(b1-4)GlcNAc(b1-4)GlcNAc
# Method in brief: as §1
# [11] = biological target: Man(a1-3)[Man(a1-6)]Man(a1-6)[Man(a1-3)]Man
# Method in brief: as §1
# [12] = biological target: Neu5Ac(a2-3)Gal(b1-4)GlcNAc(b1-3)Gal(b1-4)GlcNAc(b1-6)[Gal(b1-3)]GalNAc
# Method in brief: as §1
# [13] = biological target: Neu5Ac(a2-3)Gal(b1-4)[Fuc(a1-3)]GlcNAc
# Method in brief: as §1
# [14] = biological target: Neu5Ac(a2-3)Gal(b1-4)[Fuc(a1-3)]GlcNAc(b1-6)[Neu5Ac(a2-3)Gal(b1-3)]GalNAc
# Method in brief: as §1
# [15] = biological target: Neu5Ac(a2-6)Gal(b1-4)GlcNAc
# Method in brief: as §1
# [16] = biological target: Neu5Ac(a2-6)Gal(b1-4)GlcNAc(b1-2)Man(a1-3)[Neu5Ac(a2-6)Gal(b1-4)GlcNAc(b1-2)Man(a1-6)]Man(b1-4)GlcNAc(b1-4)[Fuc(a1-6)]GlcNAc
# Method in brief: as §1
# [17] = biological target: Neu5Ac(a2-6)Gal(b1-4)GlcNAc(b1-2)Man(a1-6)[Gal(b1-4)GlcNAc(b1-2)Man(a1-3)]Man(b1-4)GlcNAc(b1-4)GlcNAc
# Method in brief: as §1
# [18] = biological target: Neu5Ac(a2-6)Gal(b1-4)GlcNAc(b1-3)Gal(b1-4)GlcNAc
# Method in brief: as §1
# [19] = biological target: Neu5Ac(a2-6)GalNAc(b1-4)GlcNAc
# Method in brief: as §1
# [20] = biological target: Neu5Ac(a2-6)GlcNAc(b1-4)GlcNAc
# Method in brief: as §1
# [21] = biological target: Neu5Ac(a2-8)Neu5Ac(a2-8)Neu5Ac(a2-3)[GalNAc(b1-4)]Gal(b1-4)Glc
# Method in brief: as §1
# [22] = biological target: Neu5Ac(b2-6)Gal(b1-4)GlcNAc
# Method in brief: as §1
# [23] = biological target: Neu5Ac9Ac(a2-3)Gal(b1-3)GlcNAc
# Method in brief: as §1
# [24] = biological target: Neu5Ac9Ac(a2-3)Gal(b1-4)GlcNAc
# Method in brief: as §1
# [25] = biological target: Neu5Gc(a2-3)Gal(b1-3)[Fuc(a1-4)]GlcNAc
# Method in brief: as §1
# Neu5Gc(a2-6)GalNAc = biological target: Neu5Gc(a2-6)GalNAc
# Method in brief: as §1
binder,measurement,setting,value
B1,glycan array binding signal (z-score),[1],3.33
same,glycan array binding signal (z-score),[2],4.7
same,glycan array binding signal (z-score),[3],4.6
same,glycan array binding signal (z-score),[4],-0.271
same,glycan array binding signal (z-score),Gal3S(b1-4)Glc,-0.325
same,glycan array binding signal (z-score),[5],-0.333
same,glycan array binding signal (z-score),Gal6S(b1-4)Glc,-0.233
same,glycan array binding signal (z-score),GalNAc(a1-3)GalNAc,-0.265
same,glycan array binding signal (z-score),Glc(a1-4)Glc,-0.289
same,glycan array binding signal (z-score),[6],-0.322
same,glycan array binding signal (z-score),[7],-0.302
same,glycan array binding signal (z-score),[8],-0.17
same,glycan array binding signal (z-score),[9],-0.382
same,glycan array binding signal (z-score),[10],-0.35
same,glycan array binding signal (z-score),[11],-0.268
same,glycan array binding signal (z-score),[12],-0.198
same,glycan array binding signal (z-score),[13],-0.32
same,glycan array binding signal (z-score),[14],-0.185
same,glycan array binding signal (z-score),[15],-0.358
same,glycan array binding signal (z-score),[16],-0.168
same,glycan array binding signal (z-score),[17],0.028
same,glycan array binding signal (z-score),[18],-0.363
same,glycan array binding signal (z-score),[19],-0.425
same,glycan array binding signal (z-score),[20],-0.364
same,glycan array binding signal (z-score),[21],-0.174
same,glycan array binding signal (z-score),[22],-0.33
same,glycan array binding signal (z-score),[23],-0.374
same,glycan array binding signal (z-score),[24],0.277
same,glycan array binding signal (z-score),[25],-0.335
same,glycan array binding signal (z-score),Neu5Gc(a2-6)GalNAc,-0.358
